In PubChem BioAssay:
Results filed as inconclusive are left out. Activity calls are given as the source filed them.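 How the source made its calls, unless noted: active means inhibition over a set limit, the all-compound mean plus 3 SD, in both replicate runs; inconclusive means over that limit in just one replicate run; inactive means at or under that limit in both runs.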

Assays:
[1] = reducers of endogenous Her2 protein level, primary screen, SKBR3 breast tumor cells, AlphaScreen, ATP viability (AID 461;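 active means Her2 level under about 52% in both replicate screens, with viability over 70% of control, limit read from the data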;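 on Her2 level: lower value means less Her2 protein in the cells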;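 on viability: percent of carrier control wells set as 100% viability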); settings: 18-24 h, measured here: SKBR3 viability, ATP luminescence, at 10 µM
[2] = target: Receptor tyrosine-protein kinase erbB-2 (Homo sapiens) (UniProt P04626); assay: as above; settings: 18-24 h, at 10 µM, stronger effect = lower value
[3] = SK-BR-3 cell growth inhibitors, pilot screen, 24 h, human (AID 572;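 active means viability at or below 10% of carrier control in both of two separate runs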;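 further: compound exposure lasted between 18 and 24 h rather than exactly 24 h; 100% = carrier-treated control wells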); settings: SK-BR-3 viability, CellTiter-Glo luminescence, at 10 µM, stronger effect = lower value
[4] = HUVEC growth inhibition – cell-based, human, primary screen (AID 575;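 active means viability at or below 30% in both replicate assays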;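 further: 100% = median of untreated cell wells with 0.1% DMSO on each plate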); settings: HUVEC proliferation, CellTiter-Glo luminescence, 72 h; at 10 µM; stronger effect = lower value
[5] = growth inhibitors of H69AR lung tumor, primary screen, human, duplicate replicates (AID 580;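 active means viability at or under a set limit in both replicates, limit being median viability minus 3 SD, cut at about 48% in these data, passing the limit was not always enough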;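 further: 100% = mean luminescence of untreated wells and 0% = no signal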); settings: H69AR lung tumor cells viability, ATP luminescence, 72 h; at 10 µM; stronger effect = lower value
[6] = reversal of MRP1-mediated doxorubicin resistance, pilot screen, H69AR cells, doxorubicin co-treatment (AID 601;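 active means viability loss from added drug above about 55%, and viability with drug at most 40%, in both replicates, limit read from the data, passing the limit was not always enough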); settings: CellTiter-Glo, 72 h, at 10 µM; for differential viability (reversal): stronger effect = higher value
[7] = 384-well plate pilot, post-Golgi transport modulator project, inhibition of yeast transport mutant growth (AID 636; in the data active means inhibition above about 31%); settings: absorbance 615 nm, about 18 h, stronger effect = higher value
[8] = growth suppression of yeast trafficking mutant, preliminary HTS, modulators of trafficking downstream of Golgi apparatus project, 1536-format plate, OD 615 nm (AID 637; in the data active means inhibition above about 30%); settings: yeast transport mutant growth, absorbance 615 nm, 18 h; stronger effect = higher value
[9] = OD615 S. cerevisiae growth inhibition, permissive medium, pilot counter-assay, permissive growth control for S. cerevisiae lifespan shortening project (AID 705;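 active means growth inhibition above 25% in both replicates, a cutoff set 3 SD above the mean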); settings: OD615, 24 h, at 10 µM, stronger effect = higher value
[10] = Restrictive medium S. cerevisiae growth inhibition, OD615, pilot screen of yeast lifespan reduction project, restrictive growth control (AID 706;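 active means growth inhibition above a set limit, 3 SD over mean compound inhibition, in both replicates, cut at about 43% in these data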;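 further: modified DeaD lifespan yeast strain shifted to restrictive glucose medium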); settings: OD615, 48 h, at 10 µM, stronger effect = higher value
[11] = viability gain of MRP-1-high H69AR cells under doxorubicin, pilot screen, MRP-1 activator project, CellTiter-Glo, duplicate (AID 807;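 active means viability increase at or above a cutoff of the median across tested compounds plus 3 SD, cut at about 8.5% in these data, passing the limit was not always enough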;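 further: compound pretreatment 18-22 h then 72 h combined with doxorubicin; 0% = doxorubicin alone and 100% = vehicle without doxorubicin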); settings: H69AR viability with doxorubicin, CellTiter-Glo luminescence; at 10 µM; stronger effect = higher value
[12] = growth suppression of beta-catenin knockout HCT116, pilot screen, human colon tumor cells (AID 823;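 active means cell viability at or below a set limit in both duplicate runs, the limit being the all-compound median minus 4 SD, cut at about 23% in these data, passing the limit was not always enough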;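 further: 0% = wells killed by 20 µM Hyamine and 100% = untreated DMSO cell wells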); settings: CellTiter-Glo, 60 h, at 10 µM, stronger effect = lower value
[13] = growth suppression of PTEN-deleted HCT116, pilot screen, cell-based, HCT116 clonal line, CellTiter-Glo (AID 824;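 active means viability at or below 27.92% in each of two runs, the all-compound median minus 4 SD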;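 further: 0% = 20 µM Hyamine control and 100% = vehicle cell control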); settings: 60 h, at 10 µM, stronger effect = lower value
[14] = inhibitors of the yeast RAM network, pilot screen, dse1pr::URA3 reporter, 5-FOA selection (AID 869);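 further: 0% = DMSO wells with no growth and 100% = 10 µM 1-NA-PP1 with full growth; RAM network block rescues cells from 5-FOA so hits raise OD615 growth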; settings: S. cerevisiae dse1pr::URA3 5-FOA growth, OD615, 2 d; at 10 µM; stronger effect = higher value; strain carries analog-sensitive mutant Cbk1 kinase
[15] = RAM signaling pathway blockade in yeast – S. cerevisiae, Pdr1DBD-CYC8 efflux-inhibited sensitized strain, primary screen (AID 1298;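 active means RAM network inhibition above 8.4% in each of two replicates, 3 SD over the compound average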;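 further: 0% = DMSO untreated cells without growth and 100% = 10 µM 1-NA-PP1 full growth; higher means more yeast growth rescued from 5-FOA killing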); settings: S. cerevisiae cbk1-as DSE1-URA3 strain, 5-FOA growth OD615, 2 d; at 50 µM; stronger effect = higher value
[16] = H69AR cells + 2 uM doxorubicin, measured here: viability with 2 uM doxorubicin, stronger effect = lower value
[17] = H69AR cells, compound alone cytotoxicity

Receptor tyrosine-protein kinase erbB-2 (Homo sapiens), sequence (P04626 whole entry, looked up): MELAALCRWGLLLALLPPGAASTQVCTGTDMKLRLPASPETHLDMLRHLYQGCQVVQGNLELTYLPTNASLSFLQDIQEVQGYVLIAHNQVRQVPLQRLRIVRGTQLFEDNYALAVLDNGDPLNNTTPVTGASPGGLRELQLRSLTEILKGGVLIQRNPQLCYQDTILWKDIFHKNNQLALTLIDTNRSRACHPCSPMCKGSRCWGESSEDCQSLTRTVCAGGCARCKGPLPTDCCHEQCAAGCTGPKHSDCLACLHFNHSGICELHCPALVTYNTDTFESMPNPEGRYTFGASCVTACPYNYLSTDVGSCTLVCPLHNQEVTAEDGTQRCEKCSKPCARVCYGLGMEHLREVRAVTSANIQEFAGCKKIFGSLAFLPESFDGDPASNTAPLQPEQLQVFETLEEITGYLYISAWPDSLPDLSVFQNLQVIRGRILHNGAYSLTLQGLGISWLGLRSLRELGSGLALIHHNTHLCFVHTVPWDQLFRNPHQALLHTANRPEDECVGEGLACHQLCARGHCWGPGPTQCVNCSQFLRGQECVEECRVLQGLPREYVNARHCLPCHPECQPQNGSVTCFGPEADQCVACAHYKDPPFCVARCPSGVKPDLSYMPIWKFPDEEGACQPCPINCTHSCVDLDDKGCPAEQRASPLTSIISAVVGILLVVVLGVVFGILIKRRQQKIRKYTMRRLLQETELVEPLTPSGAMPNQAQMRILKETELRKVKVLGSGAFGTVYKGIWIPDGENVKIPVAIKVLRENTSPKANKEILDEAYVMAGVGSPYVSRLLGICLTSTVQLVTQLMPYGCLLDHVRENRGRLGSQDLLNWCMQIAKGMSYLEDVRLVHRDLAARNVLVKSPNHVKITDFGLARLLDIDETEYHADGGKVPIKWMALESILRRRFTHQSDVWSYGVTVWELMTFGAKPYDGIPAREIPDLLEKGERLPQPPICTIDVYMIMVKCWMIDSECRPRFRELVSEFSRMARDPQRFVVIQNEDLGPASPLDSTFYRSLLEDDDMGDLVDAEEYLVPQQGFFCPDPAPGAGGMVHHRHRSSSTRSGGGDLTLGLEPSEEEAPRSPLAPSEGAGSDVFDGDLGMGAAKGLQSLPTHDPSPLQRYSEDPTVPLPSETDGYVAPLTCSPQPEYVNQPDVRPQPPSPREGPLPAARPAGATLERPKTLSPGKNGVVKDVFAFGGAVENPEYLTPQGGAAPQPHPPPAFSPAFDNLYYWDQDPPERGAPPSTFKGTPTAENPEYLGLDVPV

| SMILES | viability [1] | Her2 level [2] | viability [3] | viability [4] | viability [5] | differential viability (reversal) ([6]; H69AR cells + 2 uM doxorubicin) | viability [6, 16] | viability [6, 17] | inhibition [7] | inhibition [8] | growth inhibition [9] | growth inhibition [10] | viability increase [11] | viability [12] | viability [13] | inhibition [14] | RAM network inhibition [15] |
| --- | --- | --- | --- | --- | --- | --- | --- | --- | --- | --- | --- | --- | --- | --- | --- | --- | --- |
| Cn1nnnc1SCC(=O)Nc1ccccc1-c1ccccc1 | 100% | 110% (inactive) | 100% (inactive) | 99% (inactive) | 91.2% (inactive) | 9.64% (inactive) | 81.6% | 91.2% | -2.44% (inactive) | -1.33% (inactive) | -19.3% (inactive) | -10.2% (inactive) | -0.09% (inactive) | 97.4% (inactive) | 90% (inactive) | 0.31% (inactive) | 0.77% (inactive) |
| CCOC(=O)N1CCC(NC(=O)c2ccc3c(c2)N(CC)CCS3)CC1 | 94.5% | 91.5% (inactive) | 94.5% (inactive) | 100% (inactive) | 74.2% (inactive) | -5.34% (inactive) | 79.6% | 74.2% | -6.93% (inactive) | -0.33% (inactive) | -10.9% (inactive) | -0.105% (inactive) | -3.08% (inactive) | 98.2% (inactive) | 97% (inactive) | 3.51% (inactive) | 2.26% (inactive) |
| CCCNc1nc(N2CCOCC2)nc(N2CCOCC2)n1 | 97.5% | 110% (inactive) | 97.5% (inactive) | 109% (inactive) | 90.5% (inactive) | -3.39% (inactive) | 93.9% | 90.5% | -0.52% (inactive) | -7.38% (inactive) | -4.61% (inactive) | 2.38% (inactive) | -0.12% (inactive) | 92.8% (inactive) | 102% (inactive) | 1.26% (inactive) | 2.19% (inactive) |
| CCN(CC)CCCNC(=O)c1cn(C)c2ccc(S(=O)(=O)N(C)C)cc2c1=O | 98.5% | 116% (inactive) | 98.5% (inactive) | 99.2% (inactive) | 99.4% (inactive) | 2.72% (inactive) | 96.7% | 99.4% | -0.26% (inactive) | 1.5% (inactive) | -1.33% (inactive) | 8.49% (inactive) | -0.44% (inactive) | 101% (inactive) | 98.5% (inactive) | 2.21% (inactive) | 1.85% (inactive) |
| O=C(Oc1ccc2ccc(OC(=O)N3CCOCC3)cc2c1)N1CCOCC1 | 96.5% | 96% (inactive) | 96.5% (inactive) | 108% (inactive) | 84% (inactive) | -5.42% (inactive) | 89.5% | 84% | -0.13% (inactive) | -2.5% (inactive) | -14.7% (inactive) | -15.1% (inactive) | 1.51% (inactive) | 92.2% (inactive) | 87.7% (inactive) | 1.12% (inactive) | 4.57% (inactive) |
| O=C(CN1CCN(Cc2ccc(F)cc2Cl)C1=O)NCCCN1CCOCC1 | 99% | 104% (inactive) | 99% (inactive) | 95.2% (inactive) | 102% (inactive) | 14% (inactive) | 87.8% | 102% | -3.07% (inactive) | -5.08% (inactive) | -6.96% (inactive) | 8.75% (inactive) | -0.41% (inactive) | 94.5% (inactive) | 97.3% (inactive) | 0.47% (inactive) | 1.91% (inactive) |
| COc1ccc(C2CC(c3ccc(C)cc3)Nc3ncnn32)cc1 (stereo not drawn) | 106% | 96.5% (inactive) | 106% (inactive) | 105% (inactive) | 101% (inactive) | 14.9% (inactive) | 86.1% | 101% | -0.27% (inactive) | 3.28% (inactive) | 2% (inactive) | 20% (inactive) | -0.88% (inactive) | 104% (inactive) | 88.7% (inactive) | 1.41% (inactive) | 0.05% (inactive) |
| Cc1ccc2oc(=O)c3cnn(CC(=O)N4CCCc5ccccc54)c3c2c1 | 100% | 98.5% (inactive) | 100% (inactive) | 89.8% (inactive) | 74.8% (inactive) | 13.9% (inactive) | 60.9% | 74.8% | -2.67% (inactive) | -0.82% (inactive) | -12.4% (inactive) | -5.59% (inactive) | -3.17% (inactive) | 91.3% (inactive) | 82.3% (inactive) | 3.85% (inactive) | 6.86% (inactive) |
| CCOC(=O)C1CCN(Cc2ccc(OC)c(C)c2OC)CC1 | 88.5% | 97.5% (inactive) | 88.5% (inactive) | 108% (inactive) | 86.9% (inactive) | 3.22% (inactive) | 83.7% | 86.9% | -2.4% (inactive) | -7.1% (inactive) | -2.98% (inactive) | 2.96% (inactive) | -4.57% (inactive) | 78.3% (inactive) | 80.3% (inactive) | 1.16% (inactive) | 1.41% (inactive) |
| Cn1nnc2cc(C(=O)N3CCCCCC3)ccc21 | 81.5% | 99.5% (inactive) | 81.5% (inactive) | 81.7% (inactive) | 105% (inactive) | 10.6% (inactive) | 94.3% | 105% | -4.73% (inactive) | -6.23% (inactive) | -10.5% (inactive) | -19.7% (inactive) | -0.53% (inactive) | 109% (inactive) | 96% (inactive) | 0.345% (inactive) | 1.87% (inactive) |
| O=C1C/C(=C/NCc2ccccc2)C(=O)N1 | 93% | 111% (inactive) | 93% (inactive) | 95.5% (inactive) | 97.2% (inactive) | -4.96% (inactive) | 102% | 97.2% | 2.08% (inactive) | -9% (inactive) | -6.49% (inactive) | 0.205% (inactive) | 0.43% (inactive) | 99.7% (inactive) | 102% (inactive) | 1.04% (inactive) | 2.77% (inactive) |
| CCN1CCN(c2nc(C)nc3c2sc(=S)n3C)CC1 | 100% | 104% (inactive) | 100% (inactive) | 69.6% (inactive) | 90% (inactive) | -1.33% (inactive) | 91.3% | 90% | -3.73% (inactive) | 0.5% (inactive) | -11.2% (inactive) | -5.22% (inactive) | -2.66% (inactive) | 102% (inactive) | 92.6% (inactive) | 1.04% (inactive) | 1% (inactive) |
| CC(=O)OCCNc1cc(N2CCN(C)CC2)c2noc3c2c1C(=O)c1ccccc1-3 | 83% | 102% (inactive) | 83% (inactive) | 68.9% (inactive) | 66.9% (inactive) | -8.49% (inactive) | 75.4% | 66.9% | -1.54% (inactive) | 3.33% (inactive) | -7.97% (inactive) | -9.2% (inactive) | -6.89% (inactive) | 76.8% (inactive) | 73% (inactive) | 8.66% (active) | 12.4% (inactive) |
| COc1ccccc1CNC(=O)CCn1c(=O)[nH]c2ccsc2c1=O | 97.5% | 102% (inactive) | 97.5% (inactive) | 114% (inactive) | 93.9% (inactive) | 4.96% (inactive) | 88.9% | 93.9% | -7.97% (inactive) | 2.17% (inactive) | -21% (inactive) | -14.4% (inactive) | -0.23% (inactive) | 101% (inactive) | 99.4% (inactive) | 1.01% (inactive) | 4.41% (inactive) |
| COc1ccc(C(=O)Oc2c(CN3CCOCC3)cc(Cl)c3cccnc23)cc1OC | 93% | 95.5% (inactive) | 93% (inactive) | 71.8% (inactive) | 1.58% (active) | -0.17% (inactive) | 1.75% | 1.58% | -5.87% (inactive) | -6.23% (inactive) | -12.6% (inactive) | -19.1% (inactive) | -8.29% (inactive) | 9.93% (active) | 5.98% (active) | 1.39% (inactive) | 0.26% (inactive) |
| O=P(O)(CCc1ccccc1)CN1CCCCC1 | 106% | 106% (inactive) | 106% (inactive) | 102% (inactive) | 95.5% (inactive) | 3.43% (inactive) | 92% | 95.5% | 7.97% (inactive) | -1.97% (inactive) | -2.51% (inactive) | -11.9% (inactive) | -0.92% (inactive) | 102% (inactive) | 98.8% (inactive) | 2% (inactive) | 1.24% (inactive) |
| CCOc1ccc(NC(=O)CSc2nnc(COc3c(C)cccc3C)o2)cc1 | 95% | 102% (inactive) | 95% (inactive) | 86.7% (inactive) | 80.6% (inactive) | -5.7% (inactive) | 86.3% | 80.6% | -4.93% (inactive) | -2.83% (inactive) | -9.38% (inactive) | -14.3% (inactive) | -1.9% (inactive) | 98.9% (inactive) | 98.3% (inactive) | 3.71% (inactive) | 8.74% (inactive) |
| CCOc1ccc(N(CC(=O)Nc2ccc(F)c(F)c2)S(=O)(=O)c2c(C)noc2C)cc1 | 83.5% | 80% (inactive) | 83.5% (inactive) | 54% (inactive) | 65.8% (inactive) | 1.49% (inactive) | 64.3% | 65.8% | -4.4% (inactive) | -1.31% (inactive) | -11.3% (inactive) | -9.45% (inactive) | -3.6% (inactive) | 93% (inactive) | 88.7% (inactive) | 2.33% (inactive) | 4.77% (inactive) |
| CCOc1ccc(Cn2nnc(C(=O)NCc3ccc(OC)cc3)c2N)cc1 | 95% | 102% (inactive) | 95% (inactive) | 74.3% (inactive) | 89.5% (inactive) | -2.11% (inactive) | 91.6% | 89.5% | -4.67% (inactive) | -4.33% (inactive) | -3.91% (inactive) | -6.16% (inactive) | -0.43% (inactive) | 95.8% (inactive) | 94.8% (inactive) | 2.19% (inactive) | 4.7% (inactive) |
